A selection: hits, their analogues and other compounds. The true share with any hit is near 1.8%.
EP2 modulator: modulators of human EP2 prostaglandin E2 receptor; induction, % at 25 µM; P43116; EP2-expressing cells, cAMP HTRF FRET, PGE2 co-stimulation; 260,000 tested, 0.83% active;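 active means compounds whose cAMP rise, as percent of the full-agonist control response, exceeds 60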;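 further: rat C6 glioma line stably carrying human EP2 under a CMV promoter; the protocol text gives 20 µM as final concentration; 100% = response of wells given 1 µM PGE2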
PERK inhibitor: inhibitors of human PERK kinase | Q9NZJ5 | CHO PERK-DD fusion, SEAP luminescence translation reporter | inhibition, % at 5.6 µM | 220,000 tested, 0.17% active;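 active means inhibition above the mean inhibition of all tested compounds plus 3 SD, set separately per screening campaign, cut at about 2.9% in these data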;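 further: PERK kinase domain activated by AP20187 dimerizer at 100 nM; 0% = DMSO with dimerizer and 100% = rapamycin at 8.4 µM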
eIF4E-4G inh: blocks eIF4E binding to eIF4G. 220,000 tested, 0.37% active. TR-FRET eIF4E-eIF4GI(517-606) binding, 2 h. P63073+Q04637. inhibition, % at 21.7 µM;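 active means inhibition above about 30%, limit read from the data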;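 further: 0% = full FRET control wells and 100% = background wells lacking eIF4GI fragment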
Target sequence (P63073 whole entry, looked up, the tested form may be a part): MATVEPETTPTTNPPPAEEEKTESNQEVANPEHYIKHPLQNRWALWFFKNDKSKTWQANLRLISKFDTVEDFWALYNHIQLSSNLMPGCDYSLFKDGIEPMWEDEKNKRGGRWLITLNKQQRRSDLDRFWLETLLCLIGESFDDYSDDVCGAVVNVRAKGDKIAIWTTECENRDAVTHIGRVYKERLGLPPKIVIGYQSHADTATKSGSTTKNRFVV
Target sequence (Q04637 whole entry, looked up, the tested form may be a part): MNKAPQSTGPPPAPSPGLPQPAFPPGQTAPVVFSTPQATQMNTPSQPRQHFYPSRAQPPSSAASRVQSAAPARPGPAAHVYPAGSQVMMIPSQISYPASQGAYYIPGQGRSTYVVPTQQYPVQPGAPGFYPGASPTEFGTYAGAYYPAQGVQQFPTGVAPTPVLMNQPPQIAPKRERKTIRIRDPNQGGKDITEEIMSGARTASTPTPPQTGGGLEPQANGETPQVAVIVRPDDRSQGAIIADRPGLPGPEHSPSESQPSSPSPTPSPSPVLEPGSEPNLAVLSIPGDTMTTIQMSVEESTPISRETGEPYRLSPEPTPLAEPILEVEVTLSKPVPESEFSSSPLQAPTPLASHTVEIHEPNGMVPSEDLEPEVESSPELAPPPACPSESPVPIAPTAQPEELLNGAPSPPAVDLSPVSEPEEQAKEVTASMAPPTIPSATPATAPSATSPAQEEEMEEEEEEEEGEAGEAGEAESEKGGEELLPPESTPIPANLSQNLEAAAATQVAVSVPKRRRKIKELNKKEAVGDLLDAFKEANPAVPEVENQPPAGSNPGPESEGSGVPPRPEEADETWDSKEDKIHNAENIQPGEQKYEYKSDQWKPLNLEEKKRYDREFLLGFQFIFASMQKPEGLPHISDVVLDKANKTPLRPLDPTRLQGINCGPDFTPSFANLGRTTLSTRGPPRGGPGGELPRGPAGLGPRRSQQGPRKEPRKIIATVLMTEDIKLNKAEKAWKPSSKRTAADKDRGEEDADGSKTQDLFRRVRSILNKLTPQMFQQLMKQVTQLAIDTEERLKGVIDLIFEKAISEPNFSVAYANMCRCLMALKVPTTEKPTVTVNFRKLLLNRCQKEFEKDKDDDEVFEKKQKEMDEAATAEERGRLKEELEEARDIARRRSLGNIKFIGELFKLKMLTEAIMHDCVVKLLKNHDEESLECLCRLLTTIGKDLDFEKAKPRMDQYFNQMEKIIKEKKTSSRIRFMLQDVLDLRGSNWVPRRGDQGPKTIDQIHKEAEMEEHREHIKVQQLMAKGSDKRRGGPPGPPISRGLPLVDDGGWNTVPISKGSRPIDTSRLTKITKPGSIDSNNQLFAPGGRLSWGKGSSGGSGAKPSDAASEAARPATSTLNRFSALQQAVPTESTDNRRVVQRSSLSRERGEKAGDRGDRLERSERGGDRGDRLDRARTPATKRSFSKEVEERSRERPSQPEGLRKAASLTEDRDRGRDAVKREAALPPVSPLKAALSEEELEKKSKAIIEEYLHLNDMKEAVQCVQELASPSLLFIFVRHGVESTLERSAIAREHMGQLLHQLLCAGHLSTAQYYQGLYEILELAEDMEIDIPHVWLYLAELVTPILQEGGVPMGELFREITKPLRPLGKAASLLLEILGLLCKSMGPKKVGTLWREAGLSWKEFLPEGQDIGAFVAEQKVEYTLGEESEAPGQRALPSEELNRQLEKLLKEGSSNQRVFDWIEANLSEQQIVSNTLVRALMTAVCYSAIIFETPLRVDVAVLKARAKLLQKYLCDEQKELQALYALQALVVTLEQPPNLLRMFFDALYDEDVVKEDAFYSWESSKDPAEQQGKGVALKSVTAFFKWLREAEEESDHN
EP2 antag: EP2 receptor (human) inhibition; AID 1422; 260,000 tested, 0.52% active; inhibition, % at 25 µM; C6 glioma cells expressing human EP2, cAMP TR-FRET; cells stimulated with saturating PGE2; P43116;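 active means percent inhibition above 40 after rounding to a whole number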;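 further: rat C6 glioma host cells with rolipram phosphodiesterase inhibitor present; the protocol text gives 20 µM as final concentration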
* hit, by the source's call; . = no result shown; ! = not active in a repeat; [ ] = dose if it differs, or a comment.

SMILES | EP2 modulator | PERK inhibitor | eIF4E-4G inh | EP2 antag
COc1ccc2cc1Oc1ccc(cc1)C[C@H]1c3cc(c(OC)cc3CCN1C)Oc1c(OC)c(OC)cc3c1[C@@H](C2)N(C)CC3 | -12.2 | . | . | 59.5*
COc1ccc(-c2cc(-c3cccs3)nc3sc(C#N)c(N)c23)cc1 | -1.6 | 0.0 | 0.9 | 12.9
CCOC(=O)c1c(NC(=O)COC(=O)Cn2cnc3ccccc32)sc(C)c1C | -9.2 | -0.7 | 1.5 | 22.2
CCOc1cc(C2NC(=S)NC(C)=C2C(=O)Nc2ccc(OC)cc2)ccc1O (centres undefined) | 8.1 | 3.4* | -2.3 | 9.4
C=CCn1c(SCc2c(C)noc2C)nc2cc(C(=O)O)ccc2c1=O | 19.9 | -0.1 | -1.6 | 5.2
COc1cc(OC)c(-c2nc(-c3ccccc3)no2)cc1OC | 20.4 | . | . | 7.6
O=c1[nH]cnc2c1sc1nc(-c3ccccc3)c3c(c12)CCCC3 | 48.4 | 1.0 | -3.9 | 11.0
NC(=O)c1c(NC(=O)c2cc3ccccc3o2)sc2c1CCC2 | -10.6 | -1.0 | -41.0 | 41.6*
CC(C)CC(=O)/C(=C\c1ccc(Cl)cc1Cl)n1cncn1 | -53.9 | 0.8 | 1.4 | 52.1*
C=CCc1cccc2cc(C(=O)Nc3cccc(C(=O)O)c3)c(=O)oc12 | 100.5* | 1.2 | -4.3 | 4.6
CCOP(=O)(OCC)c1nc(-c2ccccc2Cl)oc1N1CCOCC1 | 5.5 | 0.4 | 11.1 | 7.6
C=C(C)Cn1c(SCCC)nc2ccccc2c1=O | 94.3* | . | . | 13.7
CC1(C)OC[C@@H]2O[C@H](n3cnc4c(N)nc(Cl)nc43)[C@H](OS(C)(=O)=O)[C@H]2O1 | -18.8 | . | . | 56.5*
Nc1ccc(S(=O)(=O)N2CCCc3ccccc32)cc1 | -30.8 | 1.6 | 62.4* | 15.2
Cc1cc(O)c(C=O)c2c1C(=O)Oc1c(CO)c(O)c3c(c1O2)C(O)OC3=O (centres undefined) | -9.2 | 0.4 | 7.5 | 10.8
Cc1nc(CC(=O)N/N=C/c2ccc(OCC(=O)O)cc2)cs1 | 27.1 | 2.2 | -4.7 | 7.4
O=C(CN1CCOCC1)Nc1ccc(Br)cn1 | 4.5 | 1.0 | 5.9 | .
CCC(CC)c1nnc(NC(=O)c2ccc(Cl)cc2)s1 | -21.4 | . | . | 15.6
CCOc1cccc(/C(O)=C2/C(=O)C(=O)N(CCN3CCOCC3)C2c2ccco2)c1 (centres undefined) | -20.8 | . | . | 12.0
O=C(NCc1ccco1)c1ccc(Cn2c(=O)c3ccccc3n(Cc3ccc(Cl)cc3)c2=O)cc1 | 21.4 | -1.2 | 1.8 | 12.7
CN(Cc1ccc2ncccc2c1)S(=O)(=O)c1ccc2c(c1)CCC(=O)N2 | -94.6 | . | . | 13.6
COc1cccc(CN2CCN(S(=O)(=O)Cc3ccccc3)CC2)c1OC | -83.4 | . | . | 8.5
CC(C)OCCCNC(=O)C1CCN(S(=O)(=O)c2cc(Cl)ccc2Cl)CC1 | -40.0 | . | . | 11.1
CCc1nc(SCC(=O)c2ccc3c(c2)OCCO3)c2ccccc2n1 | -50.0 | -0.9 | 3.6 | 14.0
O=C(O)c1cc(-c2ccc(-c3ccccc3)cc2)nc2cc3ccccc3cc12 | -51.8 | . | . | 45.7*
SMILES | EP2 modulator | PERK inhibitor | eIF4E-4G inh | EP2 antag
C[N+]1(CCCC[N+]2(C)CCCCCCC2)CCCCCCC1 | 20.1 | . | . | 45.8*
O=C(NCCCN1CCOCC1)c1cn(Cc2c(F)cccc2Cl)nn1 | -84.3 | . | . | 6.8
CC(C)COC(=O)c1cccc2c1-c1ccccc1/C2=N\O | 63.0* | 0.9 | -1.2 | .
CC(NC(=O)/C(C#N)=C/c1ccc(Cl)c([N+](=O)[O-])c1)c1ccccc1 (centres undefined) | -15.1 | 0.7 | 1.2 | 68.7*
COc1ccc(NC(=O)N(C2CCCCC2)C(C)c2ccco2)c(OC)c1 (centres undefined) | 61.1* | -1.3 | 8.8 | 6.8
COc1cccc2c1C(=N)c1c(O)c3c(c(O)c1C2=O)C[C@](O)(C(C)=O)C[C@@H]3O[C@@H]1C[C@H](N)[C@@H](O)[C@H](C)O1 | -116.3 | . | . | 128.2*
Cc1ccc(NC(=S)N(CCCO)Cc2cc3c(C)ccc(C)c3[nH]c2=O)c(C)c1 | -4.9 | . | . | 12.8
Oc1ccc(-c2nc3cnccn3c2NCc2ccco2)cc1O | -45.3 | . | . | .
CCCCCCCCCC(=O)N/N=C/c1ccc(C)s1 | 50.6 | 1.2 | 52.5*[fluorescence artefact?] | 7.2
CCn1ncc(Br)c1C(=O)Nc1sc2c(c1C(N)=O)CCC2 | -15.8 | -0.2 | -0.9 | 11.4
Cc1nn(C)cc1S(=O)(=O)N1CCCC(CN2CCCC2)C1 (centres undefined) | -51.2 | . | . | 2.6
Cc1sc2nc(SCc3ccc(C(=O)O)cc3)n(Cc3ccco3)c(=O)c2c1C | 82.5* | -0.3 | 4.2 | 5.7
COC(=O)/C=C/C(=O)N1CCN(c2ccccc2C)CC1 | -9.3 | 1.1 | 41.5*[fluorescence artefact?] | 10.1
COc1ccc(N=C2NN=C(c3ccc4c(c3)OCCO4)CS2)cc1 | -1.8 | -0.2 | 0.1 | 40.8*
Oc1ccccc1C=NCCCCCCN=Cc1ccccc1O | 62.4* | 0.3 | 4.6 | 4.6
Cc1cc(-c2n[nH]c(=S)n2Cc2ccccc2)cs1 | 31.5 | 1.8 | 6.6 | 1.5
CN1C(=O)N(CC(=O)Nc2ccc3c(c2)OC(C)(C)O3)c2cccnc2N1C | -11.1 | . | . | .
O=S1(=O)CCN(Cc2ccc(F)cc2)CC1 | -5.2 | 0.5 | -6.0 | 8.1
O=[N+]([O-])c1ccc(-c2nnc(-c3ccccc3)c(NCCCO)n2)cc1 | 13.3 | -0.5 | 15.8 | 5.9
CCOc1cc(C)nc(NCc2ccccc2)n1 | 63.3* | 0.1 | -5.7 | 3.1
CCCSc1nc2c(c(=O)[nH]c(=O)n2C)n1C | 14.6 | 0.7 | 5.5 | 7.9
N#C/C(=C\c1ccc(-c2ccc([N+](=O)[O-])cc2)o1)C(=O)Nc1nc(-c2cccs2)cs1 | -27.9 | -0.1 | 31.0* | 7.5
COc1ccc(OC)c([C@@H]2C[C@H](C(=O)Nc3cccc(O)c3)N(C)S(=O)(=O)N2)c1 | -9.7 | . | . | .
Cc1cc(N2CCOCC2)nc(NCc2ccccc2)n1 | -58.9 | -0.7 | -3.3 | 23.6
CCOc1cc(C)nc(N2CCC(C(=O)Nc3ccccc3OCC)CC2)n1 | 92.2*! | 0.4 | 0.7 | -6.2
SMILES | EP2 modulator | PERK inhibitor | eIF4E-4G inh | EP2 antag
CCC(c1nnnn1Cc1ccco1)N(Cc1cc2ccc(C)cc2[nH]c1=O)C1CCCCC1 (centres undefined) | 34.7 | . | . | 14.8
C=CCn1c(=NC(=O)C2COc3ccccc3O2)sc2cc(S(N)(=O)=O)ccc21 (centres undefined) | -12.7 | -0.5 | 7.5 | 17.0
Cc1cccc(NC(=S)N(Cc2cc3cccc(C)c3[nH]c2=O)CC2CCCO2)c1 (centres undefined) | 16.4 | . | . | 7.2
CCc1ccc(NC(=O)c2cc(C)on2)cc1 | 6.4 | 0.6 | 0.5 | -0.6
S=C1SCN(C2CCCCCCCCCCC2)CN1C1CCCCCCCCCCC1 | 12.5 | . | . | 40.8*
Cc1c(NC(=O)Nc2ccccc2Cl)c(=O)n(-c2ccccc2)n1C | 23.5 | 2.6 | 0.9 | 5.5
Cc1cc(N2CCCCC2)nc(NCc2ccccc2)n1 | -38.2 | -0.1 | 67.0* | 32.2
CC(c1ccccc1)N1CCC(NC(=O)c2ccc(=O)[nH]n2)CC1 (centres undefined) | -17.6 | . | . | 7.7
O=C(CN1CCC(c2nc3ccccc3s2)CC1)NC1CCCCC1 | -99.4 | . | . | 15.4
O=C(Nc1ccc(Cl)c(C(F)(F)F)c1)NC1CC2CCCC(C1)N2Cc1ccccc1 (centres undefined) | -122.6 | 0.2 | 3.9 | 50.8*
CCc1nnc(NC(=O)c2c(C)cc(C)cc2C)s1 | -38.9 | . | . | 7.8
Cc1ccc(/C=N/NC(=O)C[n+]2ccccc2)s1 | -6.1 | -0.3 | 1.3 | 5.0
Cc1cn(C(=O)c2ccccc2)c(=S)n1-c1ccc(Br)cc1 | 64.8* | 0.7 | 1.2 | 5.1
CCSc1nc2ccccc2c(=O)n1Cc1ccc(F)cc1 | 64.9* | 1.9 | 1.5 | 7.0
Cc1cc(/C=N/Nc2ccc([N+](=O)[O-])cn2)c(C)n1-c1ccc(C(=O)O)cc1 | -36.8 | 0.5 | 34.5* | 18.4
Cc1ccc([N+](=O)[O-])cc1N=C(c1cccc([N+](=O)[O-])c1)N1CCOCC1 | 32.0 | 9.5* | -3.2 | 12.6
Cc1ccc(-n2c(=O)c3cc4c(=O)n(-c5ccc(C)c(C)c5)c(=O)c4c(C(=O)c4ccc(C(=O)O)cc4)c3c2=O)cc1C | 7.8 | 0.4 | 63.8* | 0.5
O=C(O)CCC(=O)c1cccc2ccccc12 | 18.6 | 0.7 | 3.3 | 8.3

High-throughput results deposited in PubChem by several laboratories.
